From PubChem BioAssay
GALC G270D act: A Novel Cell-Based Assay to Identify Small Molecules for B -Galactocerebrosidase; P54803; 145M-Twi-hGALC-G270D cells, HMU-beta-Gal fluorescence, 48 h; Potency, µM (doses to about 57.5 µM), hits mostly activators; 45,000 compounds, 0.1% hits; AID 1159614, 2016; also: potency is read from the fitted curve at half-maximal effect; 0% is about no effect; nearly all actives have a fitted effect of over 65% in size
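qHTS, 1536-well; 145M-Twi-hGALC-G270D cells (WT line also made) in DMEM/F12 + 10% FBS; compound incubation on live cells; HMU-β-gal 0.1 mM final, pH 5.2, NaTC; carbonate stop; fluorescence increase = enhanced residual activity.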
B2AR arrestin ag: qHTS assay of beta-arrestin-biased ligands of beta2-adrenergic receptor: NCGC Sytravon Library Screen; HTLA Tango cells, beta-arrestin recruitment, luciferase luminescence, 18 h; Potency, µM (top dose mostly 46.1 µM), usual class: activators; 44,000 tested, under 10 active; AID 1347077, 2019;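 also: potency is read from the fitted curve at half-maximal effect; 0% = DMSO and full agonism = EC100 isoproterenol or metaproterenol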
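Tango cells (recombinant beta2-AR, beta-arrestin, tTA-driven luciferase), 1500/well in DMEM 1% FBS, treated 18 h at 37 °C with compounds up to 46 µM; luciferin mix added, luminescence read after 15 min; %activity curves fitted and curve-classed.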
NTMT1 inhibitor: Primary qHTS for Inhibitors of N-terminal methyltransferase 1 (NTMT1): MTaseGlo Assay; N-terminal Xaa-Pro-Lys N-methyltransferase 1 (Homo sapiens), Q9BV86; NTMT1 MTase-Glo SAH luminescence, purified enzyme; Potency, µM (highest dose often 114 µM), inactives show at the top dose activity change, negative = inhibition, actives largely listed as inhibitors; 59,000 compounds, 2.5% hits; AID 1645870, 2021;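 also: potency is read from the fitted curve at half-maximal effect; plate controls were DMSO vehicle for no effect and no enzyme for full effect; nearly all actives have a fitted effect of over 65% in size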
Target sequence (Q9BV86 whole entry, looked up): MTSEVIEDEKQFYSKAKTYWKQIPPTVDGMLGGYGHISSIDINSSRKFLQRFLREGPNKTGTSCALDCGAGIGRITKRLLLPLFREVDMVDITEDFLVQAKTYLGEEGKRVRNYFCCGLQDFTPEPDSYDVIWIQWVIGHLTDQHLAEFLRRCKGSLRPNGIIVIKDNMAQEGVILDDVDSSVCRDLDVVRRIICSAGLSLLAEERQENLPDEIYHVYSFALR
GPR32 ag: qHTS for Agonists of Human Resolvin D1 Receptor DRV1. AID 1346428, 2018. activation, % at 76.9 µM. CHO-K1 GPR32 beta-arrestin PathHunter luminescence, 90 min; zero percent set by DMSO-only wells. Probable G-protein coupled receptor 32 (Homo sapiens), O75388. 48,000 compounds, 2.5% hits;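 active = activation of at least 60% and not above a set upper limit, about 1 call in 100 departs from these limits; inconclusive = activation of 40% to 60%, or above that upper limit; inactive = activation under 40%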; also: 0% is about no effect
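Agonism was scored as beta-arrestin recruitment to ProLink-fused GPR32 in stably transfected CHO-K1 cells, giving a chemiluminescent beta-Gal signal; compounds were incubated 90 min at 37 °C.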
GALK inhibitor: qHTS Assay for Inhibitors of Human Galactokinase (GALK): NCGC Sytravon Library Screen. Potency, µM (highest dose often 57.5 µM), for inactives: at the highest dose activity, negative = inhibition, actives largely listed as inhibitors. 44,000 tested, under 10 active. AID 1347072, 2019. recombinant GALK, Kinase-Glo ATP luminescence, 1 h. P51570;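 also: plate controls were full GALK reaction for no effect and reaction lacking GALK for full effect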
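Luminescent ATP-depletion readout (Kinase-Glo Plus, 10 min) after 1 h RT reaction of 5 nM GALK, 35 uM ATP, 100 uM galactose, pH 8.0 HEPES buffer. Decreased kinase activity scored as inhibition.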
The depositor's hits bear a star; i = inactive; ? = inconclusive; . = no result given; ! = not confirmed by another sample; [ ] = another dose, or the depositor's remark. In the library only some 3.6% were active in any assay of this set; here they are far more common. Unless noted, calls follow the shape of the dose curve; as a rule, active = well fitted curve in the direction sought with a large enough effect; inconclusive = small, poorly fitted or top-dose-only effect, or another doubt; inactive = no such curve, though single readings can be large; an effect the other way counts as inactive or inconclusive.

SMILES	GALC G270D act	B2AR arrestin ag	NTMT1 inhibitor	GPR32 ag	GALK inhibitor
COc1cc(NC(C)CCCN)c2ncccc2c1 (stereo not given)	i	.	40µM*	9	.
Cn1cc(C(=O)N2CCN(c3cccc(C(F)(F)F)c3)CC2)c2c3ccccc3n(C)c2c1=O	i	i	8%	118*	-6%
COc1ccc(NC(=O)CC(C)S(=O)(=O)c2ccc3c(c2)NC(=O)CO3)cc1OC (stereo not given)	i	i	2%	1	1%
CC(C)c1cc(C(C)C)c(CC(=O)NS(=O)(=O)Oc2c(C(C)C)cccc2C(C)C)c(C(C)C)c1	.	.	40µM*!	.	.
COc1ccc(NC(=O)c2ccco2)cc1NC(=O)COc1cc(C)cc(C)c1	i	i	16%	12	2%
COc1ccc(C)cc1NC(=O)Cn1c(=O)oc2cc(S(=O)(=O)N3CCCCCC3)ccc21	i	i	-5%	-6	-2%
COc1cccc(Cn2nc(SC)c(S(=O)(=O)c3ccccc3)c2N(C(C)=O)C(C)=O)c1	i	i	2%	?	-4%
Cc1ccc(C2NC(=O)c3n[nH]c(-c4cccs4)c32)cc1 (stereo not given)	i	i	-19%	120*	7%
O=C(O)c1cccc(-n2cccc2)c1	.	.	13%	.	.
CC(=O)OC/C=C(\C)C(CC1C(C)=C(OC(C)=O)C(=O)C2C(C)(C)C(O)CCC12C)OC(C)=O (stereo not given)	.	.	-7%[29.8 µM]	.	.
COc1ccc2[nH]cc(CCNC(=O)Nc3ccccc3)c2c1	i	i	-4%	67*	-1%
CN(C)CCn1cc(-c2ccc(F)cc2)c(-n2cccc2)n1	.	.	-4%[57.5 µM]	.	.
O=C(Cn1c(=O)n(Cc2ccc(F)cc2)c(=O)c2sc3ccccc3c21)NCc1ccccc1Cl	i	i	89µM*	0	7%
CCCCNc1ncc(C(=O)NCc2ccc(-n3ccnc3)cc2)c(NC2CCC(O)CC2)n1 (stereo not given)	.	.	7%[57.5 µM]	.	.
COc1ccccc1C1NC(=O)c2n[nH]c(-c3cccs3)c21 (stereo not given)	i	i	?	104*	0%
CN1CCN(CCCNC(=O)c2cnn(-c3ccccc3)c2C2CCN(C(=O)OC(C)(C)C)CC2)CC1	i	i	-2%	0	0%
COc1ccc(OC)c(NC(=O)Cn2ccn(-c3ccc(OC)c(OC)c3)c(=O)c2=O)c1	i	i	-8%	7	2%
Cc1ccc(Nc2ncnc3c2cnn3-c2ccccc2)c(C)c1	i	i	11µM*	21	3%
COc1cc(O)c(C(CC(=O)N2CCC(Cc3ccccc3)CC2)c2ccc(C)cc2)c(OC)c1 (stereo not given)	.	.	9%[228 µM]	.	.
CCc1oc2ccccc2c1C(=O)c1cc(Br)c(O)c(Br)c1	i	.	79µM*	38	.
O=c1[nH]cnc2nc[nH]c12	i	.	22µM*	82*	.
Cc1ccc2[nH]c(CSc3nnc(NC(=O)COc4ccc(F)cc4)s3)cc(=O)c2c1	i	i	10%	11	1%
CC(C)c1ccc(C2=CC(c3cccc(Cl)c3)n3c(nc4ccccc43)N2)cc1 (stereo not given)	i	i	3%	47	-1%
O=C(O)c1ccc(-c2noc(-c3ccccc3F)n2)cc1	.	.	22µM*	.	.
O=C(Nc1ccc(C(F)(F)F)cc1)C1CCC(CNS(=O)(=O)c2cccc3nsnc23)CC1 (stereo not given)	i	i	0%	114*	0%
Cc1ccc(CNC(=O)Cn2cc(C(=O)c3ccc(F)cc3)c(=O)c3ccc(C)nc32)cc1	i	i	0%	4	-2%
Clc1cccc(-c2nc3ccccn3c2Nc2ccc3c(c2)OCCO3)c1	i	i	4µM*	-7	0%
